# According to PubChem BioAssay AID1347165 (National Center for Advancing Translational Sciences (NCATS), 2019):
# In all, about 220,000 compounds went through this assay and about 5,700 (2.6%) were called active. Another 18% or so got no clear call; they are omitted. The call rests on the fitted dose curve; in most records, active means well fitted inhibition curve with a large enough effect; inconclusive means small, poorly fitted or top-dose-only effect; inactive means no such curve, though single readings can be large or run the other way. Shown is part of a subset that was picked to be rich in actives.
# Target: Lysine-specific demethylase 5B (Homo sapiens) (UniProt Q9UGL1)
# Test: Primary screen for KDM5B Histone Demethylases FDH-coupled qHTS; further: nearly all actives have a fitted effect of over 70% in size; on activity change, negative = inhibition: 0% is about no effect
# Conditions: FDH-coupled NADH fluorescence (FDH is formaldehyde dehydrogenase); series mostly up to 57.7 µM; activity change, negative = inhibition: at the top concentration
# Summary of the method: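 qHTS format, multiple compound concentrations. Buffer 50 mM HEPES pH 7.5/0.01% Tween-20; 200 nM KDM5BΔAP final; 10 min compound preincubation; substrate-mix levels 12.5 µM peptide, 25 µM α-KG, 0.25 mM NAD⁺; 30 min RT; ΔRFU.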
# Potency means the concentration at half of the fitted maximal effect.
# Chain of Lysine-specific demethylase 5B (Homo sapiens) (Q9UGL1 whole entry, looked up): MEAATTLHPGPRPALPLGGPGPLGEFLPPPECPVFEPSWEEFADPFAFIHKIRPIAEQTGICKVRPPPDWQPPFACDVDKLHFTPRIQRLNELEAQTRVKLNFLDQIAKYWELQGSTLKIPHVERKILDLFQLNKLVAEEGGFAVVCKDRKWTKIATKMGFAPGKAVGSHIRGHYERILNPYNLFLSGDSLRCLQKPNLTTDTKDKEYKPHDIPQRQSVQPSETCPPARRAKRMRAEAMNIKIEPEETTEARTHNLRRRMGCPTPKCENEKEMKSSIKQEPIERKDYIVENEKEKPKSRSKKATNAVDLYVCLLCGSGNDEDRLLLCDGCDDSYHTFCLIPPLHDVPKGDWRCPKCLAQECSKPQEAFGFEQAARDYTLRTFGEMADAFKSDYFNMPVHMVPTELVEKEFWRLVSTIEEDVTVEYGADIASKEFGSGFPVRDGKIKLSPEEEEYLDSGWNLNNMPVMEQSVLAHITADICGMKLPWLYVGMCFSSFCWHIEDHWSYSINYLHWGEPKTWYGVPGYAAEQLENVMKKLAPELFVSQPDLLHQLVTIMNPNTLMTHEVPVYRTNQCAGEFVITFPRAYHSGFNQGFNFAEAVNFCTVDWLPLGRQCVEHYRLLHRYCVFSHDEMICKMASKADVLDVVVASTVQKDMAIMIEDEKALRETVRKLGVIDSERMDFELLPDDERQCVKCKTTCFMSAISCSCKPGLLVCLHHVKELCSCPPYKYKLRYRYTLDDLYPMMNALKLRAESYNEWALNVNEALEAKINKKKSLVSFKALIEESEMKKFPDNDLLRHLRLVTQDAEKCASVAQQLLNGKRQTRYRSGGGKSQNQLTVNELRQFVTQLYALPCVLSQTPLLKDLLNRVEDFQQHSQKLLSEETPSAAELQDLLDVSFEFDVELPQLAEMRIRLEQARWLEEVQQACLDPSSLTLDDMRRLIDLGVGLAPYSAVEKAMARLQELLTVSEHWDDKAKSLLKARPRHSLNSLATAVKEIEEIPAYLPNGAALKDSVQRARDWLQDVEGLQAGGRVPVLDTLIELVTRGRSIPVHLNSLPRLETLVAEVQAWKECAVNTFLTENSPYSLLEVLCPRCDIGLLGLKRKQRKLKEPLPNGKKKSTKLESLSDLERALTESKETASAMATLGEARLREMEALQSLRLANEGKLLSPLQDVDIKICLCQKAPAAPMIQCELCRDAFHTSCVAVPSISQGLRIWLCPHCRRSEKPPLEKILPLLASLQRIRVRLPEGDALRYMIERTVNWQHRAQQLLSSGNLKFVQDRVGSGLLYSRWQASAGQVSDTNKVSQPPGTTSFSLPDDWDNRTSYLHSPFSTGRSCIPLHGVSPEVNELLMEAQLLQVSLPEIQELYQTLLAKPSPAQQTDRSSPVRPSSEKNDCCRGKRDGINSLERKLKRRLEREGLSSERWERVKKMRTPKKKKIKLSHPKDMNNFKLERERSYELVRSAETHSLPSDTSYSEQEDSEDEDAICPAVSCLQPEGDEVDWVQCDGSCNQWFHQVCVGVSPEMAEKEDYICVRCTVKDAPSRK
Structure (SMILES),"activity change, negative = inhibition",Potency
O=c1[nH]c(C2CCCN(Cc3ccc(-c4ccsc4)cc3)C2)nc2ccc(F)cc12 (centres undefined),,79.4 µM (active)
O=C1CN(Cc2cc3cc4c(cc3[nH]c2=O)OCO4)CCCN1,,20 µM (active)
O=C(NC1CCN(Cc2ccc(F)c(F)c2)CC1)c1ccc2nccn2c1,,28.2 µM (active)
O=C(NCc1ccc2c(c1)OCO2)c1noc(-c2ccc(F)cc2)n1,7.84% (inactive),
COc1ccc(-c2nccc3c(=O)cc(N(C)c4ccccc4)oc23)cn1,-25.8% [at 86.2 µM] (inactive),
CN(C(=O)Cn1c(=O)n(C)c(=O)c2sccc21)c1ccccc1,-13.8% (inactive),
Cc1ccc(C2(O)CCN(c3nccc(CCC(F)(F)F)n3)CC2)nc1,,22.4 µM (active)
O=C(N/N=C/c1ccccc1Cl)c1ccc(Cl)s1,-3.13% (inactive),
CN(C)CCNC(=O)C[C@@H]1c2nc(NC(=O)c3ccc(C(C)(C)C)cc3)sc2C[C@@H]2[C@](C)(CO)[C@H](O)CC[C@]21C,0.551% (inactive),
COc1ccc(CNC(=O)c2ccc(CS(=O)c3ccc(C)cc3)o2)cc1OC (centres undefined),-8.94% (inactive),
CC(=O)Nc1cc(C(=O)NCc2ccc(F)cc2)ccc1Sc1ccc(F)cc1,-10.4% (inactive),
COc1ccc(OC)c(S(=O)(=O)N2CCCC(C(=O)NCCc3ccccc3)C2)c1 (centres undefined),26.3% (inactive),
O=C(NCc1cccnc1)c1nc(-c2ccc(Cl)nc2)c2cnccn12,,63.1 µM (active)
CCOC(=O)c1oc2cc(OC(C)=O)ccc2c(=O)c1-c1ccc(OC)cc1,-2.04% (inactive),
COc1ccc(-c2nc(C(C)C)nc3c2CN(C(=O)c2ccccc2F)CC3)cc1,-13.2% (inactive),
CSc1ccc(CNC(=O)c2noc(-c3ccc(C)cc3)n2)cc1,-6.66% (inactive),
Cc1ccccc1NC(=S)NNC=O,26.2% (inactive),
O=C(Nc1ccc(N2CCOCC2)c(Cl)c1)c1ccc2c3c(cccc13)CC2,-3.1% (inactive),
COCCNC(=O)Cc1c[nH]c2ncc(-c3cccnc3OC)cc12,,31.6 µM (active)
c1cc(-c2ccsc2)n2nc(C3CCCO3)nc2n1 (centres undefined),,25.1 µM (active)
CCN(CC)c1nc2ccccc2nc1C(=O)Nc1ccccc1C,-17.6% (inactive),
CC(C)NC(=O)Nc1cccc(C(=O)Nc2cccc(Cl)c2)c1,-1.45% (inactive),
Cc1ccc2c(C(=O)O)cc(NC(=O)C(C)C)cc2n1,,20 µM (active)
CC(C)(C)c1nc(C(=O)N2CCOCC2)n2ccccc12,,100 µM (active)

Structure (SMILES),"activity change, negative = inhibition",Potency
Cc1ccccc1CN1CCC(N2CCCC(C(=O)NC3CC3)C2)CC1 (centres undefined),14.5% (inactive),
Cn1c(SCc2ccc(F)cc2)nnc1-c1ccncc1,17.7% (inactive),
CCc1noc(-c2cccn3c(CNC(=O)c4ccncc4)nnc23)n1,,28.2 µM (active)
COc1cccc(Cn2c(SCc3ccc(C(=O)N4CCCCC4)cc3)nc3ccncc32)c1,-2.19% (inactive),
CN1[C@@H](CCC(=O)N2CCN(c3ccccc3)CC2)CNC(=O)[C@H]2NCC[C@H]21,1.01% [at 86.2 µM] (inactive),
CN(C)C[C@@H]1CN(C)C[C@H]1NC(=O)c1cc2ccccc2[nH]1,,25.1 µM (active)
O=C(O)Cc1ccc(NC(=O)Nc2cccc3ccccc23)cc1,19.1% (inactive),
O=C(N[C@@H]1CCOC[C@H]1Oc1ccccn1)c1cc(C2CC2)no1,30.4% (inactive),
COc1ccc(S(=O)(=O)N2CCC(C)CC2)c2cccnc12,12.9% (inactive),
Cc1ccc(-n2nnnc2C2(Nc3ccccc3)CCCC2)cc1,14.5% (inactive),
CCc1nn(C(C)C(=O)NCc2ccccc2Cl)c(=O)c2cc3occc3n12 (centres undefined),8.4% (inactive),
Cc1ccc(C(C)C)c(OCCSc2nc3ccccc3n2CC(=O)O)c1,-10.6% (inactive),
CCCCN(CCCC)c1nc2ccccc2nc1C(C#N)C(=O)OC(C)C (centres undefined),-8.23% (inactive),
O=C(c1ccc2cc[nH]c2c1)N1CCC2(CC1)N=C(c1ccc(Cl)cc1)NO2,,28.2 µM (active)
COc1ccc(-c2cc(N3CCCN(C(=O)c4ccc(OC)cc4C)CC3)n[nH]2)cc1,-18.9% (inactive),
Cc1cccc(C(=O)N2CCCN(c3nnc4ccccn34)CC2)c1,,28.2 µM (active)
CC(C)=CC(=O)N1C[C@@H](NC(=O)Nc2ccc(F)cc2F)C[C@H]1C(=O)N[C@H](Cc1ccccc1)C(N)=O,-12.3% (inactive),
O=C(N[C@H]1CCOC[C@H]1C1CCOCC1)c1cccc2nccnc12,-6.52% (inactive),
CN(C)c1cccc(Nc2cc3c(cn2)NCCN(Cc2ccccc2)C3)c1,,25.1 µM (active)
Clc1ccc2[nH]c3c(c2c1)CCCC3,-23.8% (inactive),
O=C(N[C@@H]1CN(c2ccncn2)C[C@H]1CO)C1CCCC1,12% (inactive),
COc1ccc(S(=O)(=O)NCCc2noc(-c3ccncc3)n2)cc1,13.7% (inactive),
COC(=O)CN(CC(=O)NC(N)=O)Cc1ccccc1,10.4% (inactive),
CC(=O)Nc1ccc(S(=O)(=O)Nc2c(NC3CCCC3)c3ccccc3oc2=O)cc1,13.6% (inactive),

Structure (SMILES),"activity change, negative = inhibition",Potency
O=C(CCNc1cnc2cnccn12)NC1CCN(Cc2ccccc2)CC1,,22.4 µM (active)
Cc1ccc(NC(=O)N2CCC(OC3CCN(S(C)(=O)=O)CC3)CC2)cc1F,22.8% (inactive),
CN(C)C[C@@H]1CN(c2ccncn2)C[C@H]1NC(=O)c1cc(C2CC2)[nH]n1,-3.97% (inactive),
Cc1cc(C)c2nc(SCC(=O)NC(=O)NC(C)(C)C)cc(C)c2c1,1.49% (inactive),
COc1cccc(CN2CCOC3CCN(C(=O)c4cccnc4)CC3C2=O)c1 (centres undefined),-15.9% [at 86.2 µM] (inactive),
O=C1NC(C(=O)NCc2ccccn2)Cn2cccc21 (centres undefined),-25.1% (inactive),
CC(C)NS(=O)(=O)c1ccc(OCC(=O)NC2CCCCCC2)cc1,16.2% (inactive),
Cc1cc(C)c(CNC(=O)c2nc(-c3cccc(CO)c3)cc3c2ccn3C)c(=O)[nH]1,,35.5 µM (active)
COc1ccccc1C(=O)Nc1ccnn1C1CCN(Cc2cnn(C)c2)CC1,9.36% (inactive),
Cc1noc(-c2ccc(OC3CN(C(=O)c4ccco4)C3)cc2)n1,-1.11% (inactive),
CC(=O)c1ccc(NC(=O)COC(=O)C2CCN(c3ccc(C(F)(F)F)cn3)CC2)cc1,-18.1% (inactive),
Cc1cc(C)c(OCC(=O)Nc2ccc(NC(=O)c3ccco3)cc2)c(Br)c1,-5.67% (inactive),
COc1ccccc1OCCNC(=O)c1cn2ccnc(-c3ccc(C)cc3)c2n1,,28.2 µM (active)
CCOc1ccc(NC(=O)CSc2nc3c(c(=O)[nH]2)CN(Cc2ccc(Cl)cc2)CC3)cc1,-4.81% (inactive),
C=CCN(C)C(=O)C[C@@H]1c2nc(NC(=O)c3ccc(C(C)(C)C)cc3)sc2C[C@@H]2[C@](C)(CO)[C@H](O)CC[C@]21C,,31.6 µM (active)
Cc1cn2nc(C(=O)Nc3cc(F)cc(F)c3)cc2c(N(C)Cc2ccccc2)n1,,25.1 µM (active)
CCOc1ccc(C(=O)N2CC(=O)Nc3ccc(C)cc3C2c2ccccc2)cc1 (centres undefined),14.9% (inactive),
COc1ccc(CCC(=O)N2C[C@@H](Oc3ccccc3)C[C@H]2C(=O)N2CCOCC2)cc1,9.49% (inactive),
CNC(=O)[C@@H]1CN(C(=O)c2n[nH]c3ccccc23)C[C@H]1COC,-15.7% (inactive),
COc1ccc(-c2[nH]nc3ncc(-c4ccccc4)nc23)c(C)c1,-17.3% [at 86.2 µM] (inactive),
O=C1CC(c2ccc(C(F)(F)F)cc2)c2sc(C(=O)O)c(-c3ccccc3)c2N1 (centres undefined),12.2% (inactive),
COCc1cc(=O)n(CC(=O)NCc2ccc(C)cc2)c(N2CCOCC2)n1,-28% (inactive),
CNc1nc(C(=O)NCc2ccc3[nH]c(-c4ccc(F)cc4)c(C)c3c2)cs1,,5.62 µM (active)
CCN(CC)c1ccc(C(=S)N(C)C)cc1,-28.5% (inactive),

Structure (SMILES),"activity change, negative = inhibition",Potency
O=C(NCc1nnc2n1C(C(=O)NC1CC1)CC2)c1ccncc1 (centres undefined),1.09% [at 149 µM] (inactive),
COC(=O)c1ccc(COc2c(Cl)cccc2Cl)cc1,16.2% (inactive),
CCCNC(=S)NNC(=O)CCC,43.4% (inactive),
Cc1ccc2[nH]cc(CCNC(=O)c3ccccc3C)c2c1,6.05% (inactive),
Cc1csc2nc(COc3ccc(NC(=O)C4CCCCC4)cc3)cc(=O)n12,-1% (inactive),
CN1C[C@@H](NC(=O)c2ccccc2)C[C@H]1c1nc(-c2ccccc2)no1,-15.2% [at 86.2 µM] (inactive),
O=C(Nc1cccnc1)c1ccc2c(c1)OCCN(c1ccccc1)C2,-25.6% [at 86.2 µM] (inactive),
CC(Sc1ncnc2nc[nH]c12)C(=O)NCc1ccc(Cl)c(Cl)c1 (centres undefined),11.4% (inactive),
O=C(CNc1nc(Cl)nc2nc[nH]c12)NC1CC1,-1.28% (inactive),
CC1=C[C@@H](CNC(=O)C2CCCCC2)[C@H](C(C)C)C[C@H]1Cc1nc2ccc(F)cc2[nH]1,-21.6% [at 86.2 µM] (inactive),
O=C(NCCCN1CCCC1)c1cccnc1,3.9% (inactive),
Cc1ccc(F)cc1S(=O)(=O)N1CCC(c2nc3ccccc3s2)CC1,2.62% (inactive),
CC#CC(=O)N1CCCC(C(=O)Nc2cccc(-c3cccc(C)c3)c2)C1 (centres undefined),7.67% (inactive),
C=CCn1c(COc2cc(C)c(Cl)c(C)c2)n[nH]c1=S,-9.76% (inactive),
O=C(OCc1nc2ccccc2o1)c1ccccc1Br,8.02% (inactive),
CCCCN1C(=O)NC(c2ccc(OC)cc2)C2=C1COC2=O (centres undefined),1.95% (inactive),
CN(C)c1cccc(-c2cnc(Nc3ccc(N4CCOCC4)cc3)c3c2CCO3)c1,,35.5 µM (active)
COc1ccc(NC(=O)Cn2cccc2-c2nc(-c3ccc4c(c3)OCO4)no2)c(OC)c1,3.86% (inactive),
O=C(c1n[nH]c(=O)c2ccccc12)N1CCCCCC1c1nnc(-c2ccccc2)o1 (centres undefined),-0.997% (inactive),
CN(C)CCNC(=O)c1nc2nc(-c3ccccc3)c(-c3cccc(F)c3)cc2n1C,-5860% [at 86.2 µM] (inactive),
CCOC(=O)N1CCN(Cc2cc(=O)oc3ccc(C)cc23)CC1,-1.64% (inactive),
CNC(=O)c1cccc(-c2cnc3[nH]cc(CC(=O)NCc4cccc(F)c4)c3c2)c1,-2.5% [at 86.2 µM] (inactive),
